Experimental data reported in the supplement of paper PMC3334620.
Whole data set: some 33,000 sequences, median “E-score (-0.5 to 0.5)” near -0.013, cut for the highest 2% near 0.3. The sample as a whole holds a higher share of the highest values than the screen did.

Target: T1, Msn1 (UniProt P22148)
T1 sequence: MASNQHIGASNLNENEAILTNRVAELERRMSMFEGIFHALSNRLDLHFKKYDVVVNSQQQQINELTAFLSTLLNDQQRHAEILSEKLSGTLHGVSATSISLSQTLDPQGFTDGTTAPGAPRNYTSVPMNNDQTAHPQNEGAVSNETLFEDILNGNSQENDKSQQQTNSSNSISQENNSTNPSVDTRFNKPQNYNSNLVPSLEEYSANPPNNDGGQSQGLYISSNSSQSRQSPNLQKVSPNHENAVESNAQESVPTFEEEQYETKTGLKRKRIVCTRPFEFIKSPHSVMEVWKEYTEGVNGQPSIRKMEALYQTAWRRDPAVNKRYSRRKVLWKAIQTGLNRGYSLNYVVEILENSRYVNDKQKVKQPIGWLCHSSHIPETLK
Test: PBM E-score (8-mer binding enrichment) (E-score (-0.5 to 0.5)); higher = stronger / more preferred TF binding
Settings: protein concentration: 200 nM; construct: GST-full length
Description: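 Universal 'all 10-mer' protein binding microarrays (Agilent AMADID 015681) probed with GST-tagged S. cerevisiae TFs (full-length or DBD) made by in vitro transcription/translation (PURExpress), about 100-200 nM. Bound TF was detected with fluorescent anti-GST. Each ungapped 8-mer (which stands for itself and its reverse complement) is scored by the PBM enrichment score (E-score), a modified Wilcoxon-Mann-Whitney statistic from -0.5 to +0.5, computed with the Universal PBM Analysis Suite. Scale: above 0.35 generally sequence-specific binding.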

| Sequence | PBM E-score |
| --- | --- |
| TGAGGAAA | 0.0866 |
| AGGTCCTC | -0.119 |
| GATCAGAC | -0.195 |
| CTTTGTAC | 0.322 |
| AAATATAA | 0.272 |
| ATGAGACA | 0.358 |
| GTGACAGA | 0.161 |
| AAGGTCCA | -0.0265 |
| CCTAGCCA | -0.0603 |
| CCCCAATA | -0.122 |
| CAGAGAAG | -0.18 |
| GACGTCCA | 0.207 |
| AGCCCTCG | -0.123 |
| AACATGGA | 0.159 |
| AGTCGAGA | 0.0774 |
| AGATTTTC | 0.0741 |
| AGCATACC | -0.0756 |
| GACAAGAC | 0.311 |
| GCCTTTCA | -0.179 |
| GGCACTAC | -0.284 |
| ATATGGAC | 0.356 |
| CGTTTGTC | 0.44 |

| Sequence | PBM E-score |
| --- | --- |
| GGGAAAAA | 0.185 |
| AGACAACA | 0.248 |
| ATAGGCCA | -0.0607 |
| ACATGTCG | 0.311 |
| ACCCGTTA | 0.00896 |
| AGAGTAAA | -0.0814 |
| CTGATGTC | 0.282 |
| GTGATTGA | 0.128 |
| AATTCATC | -0.22 |
| ATCAGGAC | 0.307 |
| CCATTTGA | -0.0557 |
| CTGTCTAA | 0.111 |
| TACTCGAA | -0.00961 |
| CAAACGAG | 0.099 |
| AGACAATA | 0.428 |
| GACGGACA | 0.386 |
| CAGACATA | 0.366 |
| GAGACCTC | -0.0881 |
| CCACAAGC | -0.0513 |
| ACTATGAA | 0.112 |
| CTAGACAG | 0.00829 |
| AGACAGAC | 0.279 |

| Sequence | PBM E-score |
| --- | --- |
| TACACATA | 0.0567 |
| TGGGTCAA | -0.0713 |
| ATCCGAAC | -0.00081 |
| CTTGGACA | 0.44 |
| AAGTCCAG | 0.244 |
| CAACGACA | 0.307 |
| CACACTAC | -0.188 |
| CGAACATA | 0.128 |
| GGAGTTAA | 0.0335 |
| CATATGAC | 0.143 |
| CTTCGGGA | 0.15 |
| CGATAAAG | 0.119 |
| AGTCTTAA | 0.11 |
| ACAAATAA | 0.307 |
| CTATGACA | 0.375 |
| CGTATGTC | 0.359 |
| CTTGTGTC | 0.304 |
| CGCGGACC | 0.0148 |
| ACGAGCGT | -0.173 |
| ATAGGGCC | -0.158 |
| ACTTGCCT | -0.136 |
| ACACTGTC | 0.165 |

| Sequence | PBM E-score |
| --- | --- |
| TAGACATA | 0.41 |
| TCACTAGA | 0.0764 |
| CTTGGGCC | -0.266 |
| GCTGGAAA | -0.0496 |
| ATGTCTTG | 0.35 |
| ATCCCGTC | -0.0856 |
| CACGGACA | 0.455 |
| GGACACCC | -0.0113 |
| GCCTATAA | 0.0368 |
| GCTGGACA | 0.276 |
| GCACAATA | -0.126 |
| CAGCGAAG | -0.193 |
| CACCCGTA | -0.0199 |
| GTAGACAC | 0.0944 |
| TAGCAAAA | 0.124 |
| GATGGCGC | -0.252 |
| CCGAGACC | -0.0572 |
| ACAAAAAC | 0.319 |
| GCTAGTGA | -0.00743 |
| ATAATGTG | -0.0687 |
| TGTACACA | 0.279 |
